The values below come from PubChem BioAssay (Tox21).

Results filed as inconclusive are left out. A number with no mark means an inactive call. Active and inactive are the calls of the source. Unless noted, the call rests on the fitted dose curve; in most records, active means well fitted curve in the direction sought with a large enough effect in the repeat runs; inconclusive means weak or mixed curves; inactive means no such curve, though single readings can be large; an effect the other way counts as inactive or inconclusive.

Experiment [1] in a line: qHTS assay to identify small molecule antagonists of the estrogen related receptor (ERR) signaling pathway - cell viability counter screen (AID 1224818). Further: potency means the concentration at half of the fitted maximal effect.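 Further: viability measured after 17.5 h of compound exposure.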 The method in brief:
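Cytotoxicity check run alongside the ERR antagonist screen: cells exposed to test compounds 17.5 h at 37 C, viability taken as CellTiter-Fluor fluorescence intensity.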
A general note: Quantitative high-throughput screening tests each substance at several concentrations.

Experiment [2] can be described thus: qHTS assay to identify small molecule antagonists of the estrogen related receptor (ERR) signaling pathway (AID 1224819;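 further: luminescence from an ERR-driven luciferase reporter measured with One-Glo reagent; series mostly up to about 46 µM; nearly all actives have a fitted effect of over 50% in size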). The method in brief:
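ERR reporter cells were plated at 2,000 cells/well and left 6 h at 37 C/5% CO2 before pin-tool transfer of compounds in DMSO. After 18 h at 37 C, One-Glo was added and luminescence was read 30 min later at room temperature.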

Experiment [3] is described as follows: qHTS assay to identify small molecule agonists of the estrogen related receptor (ERR) signaling pathway (AID 1224820). The method in brief:
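An ERR cell line provided by NTP was seeded at 2,000 cells per well and allowed to settle for 6 h before compounds in DMSO were added. After 18 h at 37 C, luciferase activity was measured by One-Glo luminescence.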

Experiment [4] concerns estrogen-related receptor alpha (ERRalpha) with PGC-1alpha coactivator, human. The experiment is described as follows: qHTS assay to identify small molecule antagonists of the estrogen related receptor signaling pathway with the pleiotropic PPARgamma coactivator (PGC) (AID 1224821; calls by dose curve;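 further: series mostly up to about 46 µM; lower luminescence signal means antagonism of PGC/ERR signalling; nearly all actives have a fitted effect of over 50% in size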). The method in brief: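 A PGC/ERR cell line supplied by NTP is seeded, allowed 6 h at 37 C, and treated with test compounds in DMSO for 18 h. Signal is then measured as luciferase luminescence using One-Glo.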

Experiment [5] can be described thus: qHTS assay to identify small molecule antagonists of the estrogen related receptor signaling pathway with the pleiotropic PPARgamma coactivator (PGC) cell viability counter screen (AID 1224822; further: potency means the concentration at half of the fitted maximal effect;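 further: viability read after 17.5 h compound exposure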). The method in brief:
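Viable cell signal (CellTiter-Fluor, 30 min, 37 C/5% CO2) was measured in PGC/ERR cells after a 17.5 h compound incubation.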

A short description of experiment [6]: qHTS assay to identify small molecule agonists of the estrogen related receptor signaling pathway with the pleiotropic PPARgamma coactivator (PGC) (AID 1224823). The method in brief: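 Compounds dissolved in DMSO are added by pin tool to PGC/ERR cells that have settled for 6 h, and incubation continues 18 h at 37 C. Reporter output is measured as One-Glo luminescence.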

Consider `CCCN(CCC)[C@@H]1CCc2cccc(O)c2C1`, for which the Potency result in experiment [1], in experiment [2], in experiment [3], in experiment [4], in experiment [5] and in experiment [6] was “inactive” in each case.

For the compound `NC1CCc2cc(O)c(O)cc2C1` (stereo not given), the Potency entry in experiment [1], in experiment [2], in experiment [3], in experiment [4] and in experiment [6] was “inactive” throughout.

On to `S=C(NC1CCCCC1)N1CCC(c2cnc[nH]2)CC1`, for which the Potency entry in experiment [1], in experiment [3], in experiment [4], in experiment [5] and in experiment [6] was “inactive” in each case.

Regarding `CC(=O)OCC1=C(C(=O)[O-])N2C(=O)[C@@H](NC(=O)CCC[C@@H](N)C(=O)[O-])[C@H]2SC1.[Zn+2]`, the Potency entry in experiment [1], in experiment [3], in experiment [4], in experiment [5] and in experiment [6] was “inactive” in each case.

As to `O=C(O)Cc1cnc[nH]1`, the Potency entry in experiment [1], in experiment [3], in experiment [4], in experiment [5] and in experiment [6] was “inactive” each time.

`Ic1ccccc1CNC1C2CCN(CC2)C1C(c1ccccc1)c1ccccc1` (stereo not given): the Potency in experiment [1] and in experiment [5] was 19.6 µM (active) each time. In addition, the Potency result in experiment [3] and in experiment [6] was “inactive” each time.

Regarding `NCC(O)c1cc(O)c(O)cc1F` (stereo not given), the Potency entry in experiment [1], in experiment [3], in experiment [4], in experiment [5] and in experiment [6] was “inactive” throughout.

In the case of `CCCN1CCC[C@@H](c2cccc(O)c2)C1`, the Potency entry in experiment [1], in experiment [3], in experiment [4], in experiment [5] and in experiment [6] was “inactive” in each case.
